# Assay results published in PubChem BioAssay (NCATS).
# Records with an inconclusive call do not appear. A number with no mark means an inactive call. The source made the active and inactive calls. Calls come from the whole dose curve; as a rule, active = well fitted inhibition curve with a large enough effect; inconclusive = small, poorly fitted or top-dose-only effect; inactive = flat fitted curve, though single readings scatter.
# Target: Calcium and integrin-binding protein 1 (Homo sapiens) (UniProt Q99828)
# Sequence (Q99828 whole entry, looked up): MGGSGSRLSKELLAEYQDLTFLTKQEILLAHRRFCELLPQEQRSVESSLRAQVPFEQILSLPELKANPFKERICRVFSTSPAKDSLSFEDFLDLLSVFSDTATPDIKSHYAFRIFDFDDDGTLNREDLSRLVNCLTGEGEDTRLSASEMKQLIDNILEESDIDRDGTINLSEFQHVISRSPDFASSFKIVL
# Experiment: Primary qHTS for Identification of Calcium Integrin Binding Protein 1 (CIB1) Competitor (AID 1508620);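 for activity change, negative = inhibition: GST tagged CIB1 binding a fluorescein labelled alphaIIb integrin peptide tracer; top concentration of the series differs between compounds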
# Details: CIB1-GST / FITC-alphaIIb peptide fluorescence polarization; series mostly up to 114 µM; activity change, negative = inhibition: at the top concentration
# In short: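 Fluorescence polarization competition: CIB1-GST (1 uM final) preincubated with compound 15 min at room temperature, then FITC-labeled alphaIIb peptide (100 nM final) added for another 15 min. Polarization read at Ex 480/Em 540.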
# % is set by controls: 0 for no effect and ±100 for the full control effect; potency is the fitted concentration of half-maximal effect.
SMILES,"activity change, negative = inhibition [%]",Potency
CC(=O)c1ccc(-c2ccc3ncnc(NCc4ccc(C)o4)c3c2)o1,-7.5,–
Cc1cccc(N2CCN(C(=S)Nc3cc(C)ccn3)CC2)c1,-20.4,–
Cc1cc(C)nc(NC(=S)N2CCN(c3ccc4nsnc4c3)CC2)c1,–,50.1 µM (active)
Cn1c2ccsc2c2cnn(Cc3ccccc3F)c(=O)c21,7.04,–
O=C1CCCC2=C1[C@@]1(CCC(c3ccccc3)C1)N=C(Nc1nc3ccccc3o1)N2 (some centres undefined),–,inactive
COc1cccc(Cn2ncc3c4sc(SC)cc4n(C)c3c2=O)c1,-1.28,–
Cc1cc(C)n2ncc(C(=O)NCc3ccccc3)c2n1,1.05,–
COc1cccc(-n2cnc3cc(C(=O)N4CCCCC4)ccc32)c1,6.63,–
Cc1cnc(-c2ccccc2C(C)C)nc1NCc1ccc(-c2ccnc(C(F)(F)F)c2)cc1,3.21,–
Cc1cc(C)nc(NC(=S)N2CCN(c3cccc(S(C)=O)c3)CC2)c1 (centres undefined),-26.6,–
Cc1cc2c(s1)c1cnn(Cc3ccc(F)c(F)c3F)c(=O)c1n2C,5.28,–
CCOC(=O)c1cccc(-n2cccc2/C=C2\NC(=O)N(CC(=O)O)C2=O)c1,3.97,–
O=C(Nc1ccc2c(c1)CCC2)Nc1nnc(-c2ccncc2)s1,0.762,–
Cc1cc(N[S+](=O)([O-])c2ccc(NC(=O)Cc3nc4ccc(Cl)cc4[nH]3)cc2)no1,-19.8,–
O=C1c2ccccc2C(=O)N1c1ccc(O)cc1,-4.23,–
O=S1(=O)N=C(Oc2ccccc2F)c2ccccc21,-2.86,–
COc1cccc(C2c3c(ncn(-c4cccc(F)c4)c3=N)Oc3ccc4ccccc4c32)c1 (centres undefined),8.78,–
O=C(Nc1nnc(-c2ccncc2)s1)Nc1cc(C(F)(F)F)ccc1F,4.19,–
Cc1cc2c(s1)c1cnn(Cc3ccc4ccccc4c3)c(=O)c1n2C,1.5,–
O=C(/C=C/c1cccs1)Nc1cccc([S+](=O)([O-])Nc2ccccc2F)c1,–,inactive

SMILES,"activity change, negative = inhibition [%]",Potency
NC(=O)C1CCN(c2ncc(-c3ccc4c(c3)OCCO4)s2)CC1,1.43,–
Oc1cc(NCc2ccccc2)cc2cccnc12,-24.2,–
N#Cc1nc(Nc2ccc(-c3ccccc3)cc2)nc(NC2CCCC2)n1,6.24,–
O=C1CCCC2=C1C(c1[nH]ncc1Cl)NC(=NCc1ccco1)N2 (centres undefined),1.93,–
Oc1ccc(CNCc2ccccc2F)c2cccnc12,-1.64,–
Cn1nnnc1Sc1ncnc2scc(-c3cccc(F)c3)c12,0.739,–
Cc1cc2c(s1)c1cnn(Cc3cc(C(F)(F)F)ccc3F)c(=O)c1n2C,-0.885,–
O=S(=O)(Nc1cccc2cccnc12)c1ccccc1O,-9.56,–
COc1cccc(-c2csc(N3CCC(C(N)=O)CC3)n2)c1,-0.068,–
c1ccc(CNc2ccc(N3CCOCC3)cc2)cc1,-7.36,–
CCOc1ccccc1-c1nnc2n1N=C(c1cc(OC)ccc1OC)CS2,2.98,–
O=C(Nc1ccc(-c2nc3ccccc3[nH]2)cc1)Nc1ccc2c(c1)OCCO2,-4.26,–
COc1ccc([S+](=O)([O-])N2CCCN([S+](=O)([O-])c3ccc(OC)c(N)c3)CC2)cc1N,-0.27,–
O=C(CCC#CCSc1nnc(-c2cccc3ccccc23)o1)c1ccccc1,3.05,–
O=C(O)c1sc2c(c1-c1nc3ccccc3s1)CCNC2,-0.636,–
Oc1ccc(Nc2nc(-c3ccncc3)nc3ccccc23)cc1F,-12.1,–
c1csc(CCNc2ncnc3ccc(-c4ccc5c(c4)OCO5)cc23)c1,27.3,–
NC(=O)C1CCN(c2nc(-c3ccc(N4CCCCC4)nc3)cs2)CC1,-14.5,–
Cc1cc(C)n2ncc(C(=O)NCC(C)C)c2n1,3.51,–
